Test results reported in PubChem BioAssay (EPA / NIEHS).
Inconclusive results are not listed. The source made the active and inactive calls. The calls were made as follows: active = hit-call score of the fitted dose curve at least 0.9, where 1 is the maximum; inconclusive = response in the unintended direction; inactive = score below 0.9.

Assay: Tanguay_ZF_120hpf_CIRC_legacy: (Legacy) Oregon State University Tanguay Lab 120 Hour Post-fertilization zebrafish Assay for Circulatory Malformation (AID 2283651)
Protocol: Tanguay_ZF_120hpf_legacy is a whole embryo, multiplexed endpoint assay using zebrafish larvae exposed for 120 hours post fertilization on a 96-well plate.Tanguay_ZF_120hpf_CIRC_legacy is one of one assay component(s) measured or calculated from the Tanguay_ZF_120hpf_legacy assay. It is designed to make measurements of zebrafish development as detected with brightfield microscopy of developing zebrafish embryos.Data from the assay component Tanguay_ZF_120hpf_CIRC_legacy was analyzed into 1 assay endpoints. This assay endpoint, Tanguay_ZF_120hpf_CIRC_legacy, was analyzed in the positive analysis fitting direction relative to DMSO as the negative control and baseline of activity. Using a type of morphology reporter, gain-of-signal activity can be used to understand changes in developmentals as they relate to the whole embryo. To generalize the intended target to other relatable targets, this assay endpoint is annotated to the zebrafish development intended target family, where the subfamily is angiogenesis.
Zebrafish husbandry: Tropical 5D wild-type adult zebrafish were housed in at an approximate density of 1000 per 100 gallon tank at the Sinnhuber Aquatic Research Laboratory, Oregon State University, Corvallis, OR. Each tank was kept at standard laboratory conditions of 28C on a 14-h light/10-h dark photoperiod in fish water consisting of reverse osmosis water supplemented with a commercially available salt (Instant Ocean). Spawning funnels were placed into the tanks the night prior, and embryos were collected and staged. To increase bioavailability, the chorion was enzymatically removed using pronase (63.6mg/ml, >/= 3.5U/mg, Sigma-Aldrich: P5147) at 4 hours post fertilization (hpf) using a custom automated dechorionator.Chemical exposures: Six hpf dechorionated embryos were placed 1 embryo per well in a 96-well plate prefilled with 90 ul of EM using automated embryo placement systems (AEPS). Ten microliters of each row of dilution plate 2 was added to 2 exposure plates. The final DMSO concentration used was 0.64% (vol/vol). Thirty-two embryos were also exposed to 5uM trimethyltin chloride (positive control). Plates were sealed to prevent evaporation and foil covered to reduce light exposure and kept in a 28C incubator. Embryos were statically exposed until 120 hpf. At 24 hpf, embryos were assessed for photomotor response using a custom photomotor response analysis tool (PRAT) and for developmental toxicity endpoints (MO24: mortality at 24 hpf, DP: developmental progression, SM: spontaneous movement, and NC: notochord distortion). At 120 hpf, locomotor activity was measured using Viewpoint Zebralab and assessed for 18 endpoints. Zebrafish acquisition and analysis program (ZAAP), a custom program designed to inventory, acquire, and manage zebrafish data, was used to collect developmental endpoints as either present or absent (i.e., binary responses were recorded). If mortality occurred for an embryo (at either 24 or 120 hpf), the non-mortality endpoints were not measured.

| Compound | outcome |
| --- | --- |
| CCCCCCCCCC[N+](C)(C)[O-] | inactive |
| Cc1ccc(C(C)(C)C)c(O)c1 | inactive |
| OCC(O)CO | inactive |
| O=C1OC(c2ccc(O)cc2)(c2ccc(O)cc2)c2ccccc21 | inactive |
| N[C@@H](Cc1c[nH]c2ccccc12)C(=O)O | inactive |
| O=C(Oc1ccccc1)c1cccc(C(=O)Oc2ccccc2)c1 | inactive |
| C=CCCCCCCCCCCCC | inactive |
| CCOCCOCCO | inactive |
| CN(C)CCCN(C)CCCN(C)C | inactive |
| C#CC(O)C(CC)CCCC (stereo not given) | inactive |
| COC(=O)[C@H]1[C@H]2C[C@@H]3c4[nH]c5cc(OC)ccc5c4CCN3C[C@H]2C[C@@H](OC(=O)c2cc(OC)c(OC)c(OC)c2)[C@@H]1OC | inactive |
| Cc1c(C)c2c(c(C)c1O)CCC(C)(COc1ccc(CC3SC(=O)NC3=O)cc1)O2 (stereo not given) | inactive |
| C=CCc1ccc(OC)c(OC)c1 | inactive |
| CC(=O)OCC(COC(C)=O)OC(C)=O | inactive |
| CC1=C(C)S(=O)(=O)CCS1(=O)=O | inactive |
| COc1ccc(OC(F)(F)F)cc1CN[C@H]1CCCN[C@H]1c1ccccc1 | inactive |
| CCCCCCCC(=O)OC | inactive |
| CC(=O)CC(c1ccccc1)c1c(O)c2ccccc2oc1=O (stereo not given) | inactive |
| CCCCC(CC)CO (stereo not given) | inactive |
| CCC(C)N(C)C(=O)c1cc2ccccc2c(-c2ccccc2Cl)n1 (stereo not given) | inactive |

| Compound | outcome |
| --- | --- |
| O=C1CCCCC1 | inactive |
| CC(N)=O | inactive |
| NC1CCCCC1 | inactive |
| OCC(CO)n1cnc(-c2ccc(F)cc2)c1-c1ccnc(Oc2ccccc2)n1 | inactive |
| CSc1ccc(Oc2ccc(S(N)(=O)=O)cc2CN(C)C)cc1C | inactive |
| CC(=O)O[C@]1(C(C)=O)CC[C@H]2[C@@H]3C=C(Cl)C4=CC(=O)[C@@H]5C[C@@H]5[C@]4(C)[C@H]3CC[C@@]21C | inactive |
| CCN(CC)CCOc1ccc(C(=C(Cl)c2ccccc2)c2ccccc2)cc1 | inactive |
| CC(C)NCC(O)c1ccc(O)c(O)c1 (stereo not given) | inactive |
| CC(C)c1cccc(C(C)C)c1 | inactive |
| Cc1cc(Cc2ccc(N)c(C)c2)ccc1N | inactive |
| C/C=C/C=C/C(=O)O | inactive |
| CCCCCCCCCCCCCCCCO | inactive |
| CCCCCCCCCCCCCCOS(=O)(=O)O | inactive |
| CC1(C)C(=O)NC(=O)N1CO | inactive |
| O=C1O[C@H]([C@H](O)CO)C(O)=C1O | inactive |
| CC(C)OC(=O)C(C)(C)Oc1ccc(C(=O)c2ccc(Cl)cc2)cc1 | inactive |
| Nc1nc(Cl)nc2c1ncn2[C@H]1C[C@H](O)[C@@H](CO)O1 | inactive |
| CC(=O)[C@@]1(O)CC[C@H]2[C@@H]3CCC4=CC(=O)CC[C@]4(C)[C@H]3CC[C@@]21C | inactive |
| Cc1ccc(-c2cc(C(F)(F)F)nn2-c2ccc(S(N)(=O)=O)cc2)cc1 | inactive |
| CN(C)CCCN1c2ccccc2Sc2ccc(Cl)cc21 | inactive |
